Inconclusive results are not listed. Active and inactive are the calls of the source. The call rests on the fitted dose curve; in most records, active means well fitted cell-killing curve with a large enough effect; inconclusive means small, poorly fitted or top-dose-only effect, or effect the other way; inactive means no such curve, though single readings can be large or run the other way.
Test: Quantitative High-Throughput drug screen in 47 multiple myeloma cell lines against the NCATS MIPE library collection: KMS11_JCRBsus cell viability assay (AID 1919873); further: nearly all actives have a fitted effect of over 50% in size
Conditions: KMS11 myeloma viability, CellTiter-Glo ATP luminescence, 48 h; series mostly up to 45.8 µM
Source text: PI: Beverly A. Mock Ph.D.
Laboratory of Cancer Biology and Genetics,
Center for Cancer Research, National Cancer Institute,
National Institute of Health, Bethesda, Maryland
Drug resistance and disease progression are common in multiple myeloma (MM) patients, underscoring the need for new therapeutic combinations. […] We hypothesized that effective combinations would reduce MYC expression and enhance p16 activity. […] These preclinical data identify potentially useful drug combinations for evaluation in drug-resistant MM and reveal potential mechanisms of combined drug sensitivity.
Described herein is the primary MIPE qHTS used to cherrypick compounds. Validated compounds were then further tested for potential synergistic activiy.
[1] Peat TJ, Gaikwad SM, Dubois W, Gyabaah-Kessie N, Zhang S, Gorjifard S, Phyo Z, Andres M, Hughitt VK, Simpson RM, Miller MA, Girvin AT, Taylor A, Williams D, D'Antonio N, Zhang Y, Rajagopalan A, Flietner E, Wilson K, Zhang X, Shinn P, Klumpp-Thomas C, McKnight C, Itkin Z, Chen L, Kazandijian D, Zhang J, Michalowski AM, Simmons JK, Keats J, Thomas CJ, Mock BA. Drug combinations identified by high-throughput screening promote cell cycle transition and upregulate Smad pathways in myeloma. Cancer Lett. 2023 Aug 1;568:216284. doi: 10.1016/j.canlet.2023.216284. Epub 2023 Jun 24. PMID: 37356470; PMCID: PMC10408729.
SEQUENCE No. (e.g., 1, 2, 3, etc.); […] (e.g., Cells, Incubation, Reagent, etc.); VALUE and DESCRIPTION.
1; Cells; 5 uL; white, solid bottom 1536-well Greiner assay plate.
2; Compounds; 23 nL; Kalypsis pin tool (Wako USA) equipped with a 1536-well pin head to transfer to the assay plates.
3; Incubation; 48 hours; 37C incubation.
4; Reagent;5uL; CellTiter Glo (Promega).
5; Detector; 425V; Luminescence; Viewlux PerkinElmer.
NOTES (numbers refer to Sequence numbers above)
1. The cell-based screening methods employed in this study were like those previously published. Briefly, the corresponding myeloma cell lines were screened in 1,536-well plates with 500 cells, 5-uL per well for inhibition of cell viability (assessed by measuring ATP levels with CellTiterGlo).
2. NCATS MIPE 4.0 library of approved and investigational drugs were added using the Kalypsis pin tool. Wells treated with DMSO only for 100% viability and media only for 0% viability were used as controls.
3. The assay plates were covered and incubated for 48 hours in a 37C, 5% CO2 incubator with controlled humidity.
4. After 48 hours, CellTilter-GloTM luminescent substrate mix (Promega) reagent was added to the assay plate and plates we incubated for 5 min at room temperature.
5. Signal was measured as median relative luminescence units on a ViewLux (PerkinElmer) multiplate reader.
[1] Heske CM, Davis MI, Baumgart JT, Wilson K, Gormally MV, Chen L, Zhang X, Ceribelli M, Duveau DY, Guha R, Ferrer M, Arnaldez FI, Ji J, Tran HL, Zhang Y, Mendoza A, Helman LJ, Thomas CJ. Matrix Screen Identifies Synergistic Combination of PARP Inhibitors and Nicotinamide Phosphoribosyltransferase (NAMPT) Inhibitors in Ewing Sarcoma. Clin Cancer Res. 2017 Dec 1;23(23):7301-7311. doi: 10.1158/1078-0432.CCR-17-1121. Epub 2017 Sep 12. PMID: 28899971; PMCID: PMC6636827.
Potency means the concentration at half of the fitted maximal effect.

Compound | Potency
CCc1cc(C(C)=NOCc2ccc(C3CCCCC3)c(C(F)(F)F)c2)ccc1CN1CC(C(=O)O)C1 | inactive
CC[C@]12C=CCN3CC[C@@]4(c5cc([C@@]6(C(=O)OC)C[C@H]7C[C@@H](C(C)(F)F)CN(Cc8c6[nH]c6ccccc86)C7)c(OC)cc5N(C)[C@H]4[C@@](O)(C(=O)OC)[C@H]1OC(C)=O)[C@@H]32 | 0.0026 µM (active)
N#Cc1c(C2CCNCC2)cc(-c2c(O)cccc2OCC2CC2)nc1N | 18.7 µM (active)
O=c1[nH]c(=O)n([C@H]2C[C@@H](O)[C@@H](CO)O2)cc1C=CBr | inactive
CCCNC(=O)[C@H]1O[C@H]1C(=O)N[C@H](C(=O)N1CCC[C@@H]1C(=O)OC)C(C)CC (stereo not given in full) | 23.5 µM (active)
C[C@H]1[C@@H](OC(=O)CCC(=O)O)O[C@@H]2O[C@@]3(C)CC[C@@H]4[C@H](C)CC[C@@H]1[C@@]24OO3 | 1.32 µM (active)
O=C1NC(=O)[C@@H](c2cn3c4c(cccc24)CCC3)[C@H]1c1c[nH]c2ccccc12 | 0.118 µM (active)
COc1cc(C)c(Sc2cnc(NC(=O)c3ccc(CNC(C)C(C)(C)C)cc3)s2)cc1C(=O)N1CCN(C(C)=O)CC1 (stereo not given) | 5.9 µM (active)
CC(C)n1cnc2c(NCCc3ccc(O)cc3)nc(-c3csc4ccccc34)nc21 | 18.7 µM (active)
N#CNC(=NCCCCCCOc1ccc(Cl)cc1)Nc1ccncc1 | 0.0026 µM (active)
C#CCC(Cc1cnc2nc(N)nc(N)c2n1)c1ccc(C(=O)N[C@@H](CCC(=O)O)C(=O)O)cc1 (stereo not given in full) | 0.0935 µM (active)
O=C(CCCCCCC(=O)Nc1cccnc1)NO | 5.9 µM (active)
CCOC(=O)C1=C(C)NC(=S)NC1c1cccc(O)c1 (stereo not given) | 0.0166 µM (active)
C=C1C(=CC=C2CCC[C@]3(C)[C@@H]([C@H](C)CCCC(C)(C)O)CC[C@@H]23)C[C@@H](O)C[C@@H]1O | 9.35 µM (active)
CCOC(=O)[C@@H](N)Cc1ccc(-c2cc(O[C@H](c3ccc(Cl)cc3-n3ccc(C)n3)C(F)(F)F)nc(N)n2)cc1 | 16.6 µM (active)
N[C@H]1CN(c2c(F)cc3c(=O)c(C(=O)O)cn(C4C[C@@H]4F)c3c2Cl)CC12CC2 (stereo not given in full) | inactive
CCN(CC)CCNC(=O)c1c(C)[nH]c(C=C2C(=O)Nc3ccc(F)cc32)c1C | 1.52 µM (active)
COC(=O)[C@H](CCCN=C(N)N)NS(=O)(=O)c1ccc(C)cc1 | inactive
CC(C)(N)c1ccc(-c2nc3ccccc3nc2-c2ccccc2)cc1 | 18.7 µM (active)
O=C(O)C[C@H](O)C[C@H](O)C=Cc1c(C2CC2)nc2ccccc2c1-c1ccc(F)cc1 | 7.43 µM (active)

Compound | Potency
CCCCCN=C(N)NN=Cc1c[nH]c2ccc(OC)cc12 | 2.64 µM (active)
COc1cccc2c1C(=O)c1c(O)c3c(c(O)c1C2=O)C[C@@](O)(C(=O)CO)C[C@@H]3O[C@H]1C[C@H](N)[C@@H](O)[C@H](C)O1 | 0.935 µM (active)
CCN1CCN(C(=O)N[C@H](C(=O)N[C@@H]2C(=O)N3C(C(=O)O)=C(CSc4nnnn4C)CS[C@@H]23)c2ccc(O)cc2)C(=O)C1=O | inactive
COc1cc(C(=O)NC2CCN(C)CC2)ccc1Nc1ncc2c(n1)N(C1CCCC1)CCC(=O)N2C(C)C | 20.9 µM (active)
CC(C)c1cc(C(C)C)c(CC(=O)NS(=O)(=O)Oc2c(C(C)C)cccc2C(C)C)c(C(C)C)c1 | 2.35 µM (active)
COc1cc([C@@H]2c3cc4c(cc3[C@H](O)[C@H]3COC(=O)[C@@H]23)OCO4)cc(OC)c1OC | 0.0296 µM (active)
Cc1cn([C@@H]2O[C@H](CO)[C@@H](O)[C@H]2F)c(=O)[nH]c1=O | inactive
C[C@H]1COc2c(N3CCN(C)CC3)c(F)cc3c(=O)c(C(=O)O)cn1c23 | inactive
c1cc(CN2CCCNCCNCCCNCC2)ccc1CN1CCCNCCNCCCNCC1 | inactive
Nc1ccc(C(=O)Nc2cccc(-c3nc(N4CCOCC4)c4oc5ncccc5c4n3)c2)cn1 | 6.62 µM (active)
NC(=O)Nc1sc(-c2ccc(F)cc2)cc1C(N)=O | 4.69 µM (active)
Cc1ccc(-n2[nH]c(C)c(N=Nc3cccc(-c4cccc(C(=O)O)c4)c3O)c2=O)cc1C | 23.5 µM (active)
CC(Cc1ccc(O)c(O)c1)(NN)C(=O)O (stereo not given) | 26.4 µM (active)
Cc1cnn(C)c1C(=O)Nc1cc(Nc2ccc3c(C=Cc4ccccn4)n[nH]c3c2)ccc1F | 11.8 µM (active)
CC(=O)[C@]1(O)Cc2c(O)c3c(c(O)c2[C@@H](O[C@H]2C[C@H](N)[C@@H](O)[C@H](C)O2)C1)C(=O)c1ccccc1C3=O | 0.264 µM (active)
CC(=O)O[C@]1(C(C)=O)CC[C@H]2[C@@H]3C=C(C)C4=CC(=O)CC[C@]4(C)[C@@H]3CC[C@@]21C | inactive
COc1cc(O)c2c(c1)C1OC1C[C@H](O)[C@H](O)C(=O)C=CC[C@H](C)OC2=O (stereo not given in full) | 2.35 µM (active)
C[C@@H]1[C@H](C)CC[C@]2(C(=O)O)CC[C@]3(C)C(=CC[C@@H]4[C@@]5(C)C[C@@H](O)[C@H](O)[C@@](C)(CO)[C@H]5CC[C@]43C)[C@@H]12 | inactive
CCC(C(=O)O)C1CCC(C)C(C(C)C(O)C(C)C(=O)C(CC)C2OC3(C=CC(O)[C@@]4(CC[C@](C)(C5CC[C@@](O)(CC)C(C)O5)O4)O3)C(C)CC2C)O1 (stereo not given in full) | 3.72 µM (active)
COc1cccc2c1C(=O)c1c(O)c3c(c(O)c1C2=O)C[C@@](O)(C(=O)CO)C[C@H]3O[C@H]1C[C@H](N)[C@H](O)[C@H](C)O1 | 0.743 µM (active)

From PubChem BioAssay (NCATS)
